Screening results deposited in PubChem BioAssay by National Center for Advancing Translational Sciences (NCATS).
This is a sample that favours compounds with a hit; in the whole collection about 7.1% have one here.
PINK1 expr mod: changes PINK1 expression. PINK1 immunofluorescence, high-content cytometry, 24 h. Potency, µM (series often up to 76.6 µM), usual class: activators. actives 0.2% (n = 410,000); active = well fitted activation curve with a large enough effect; inconclusive = small, poorly fitted or top-dose-only effect; cell line not stated here; also: nearly all actives have a fitted effect of over 65% in size
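A stable cell line was treated with compounds at 5 concentrations for 24 hours, with CCCP as control. PINK1 levels and mitochondrial localization were measured by immunofluorescence with mitochondrial, cell and nuclear markers after fixation, read by laser-scanning cytometry.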
MCF10A rereplic: induces DNA re-replication in MCF 10a normal breast cells; MCF 10A DNA re-replication, Hoechst nuclear intensity, 48 h; Potency, µM (titrated, usually from 46.1 µM), usual class: activators; actives 2.9% (n = 350,000); AID 624296; also: nearly all actives have a fitted effect of over 50% in size
ATXN2 expr inh: ATXN2 expression inhibition; HEK-293 ATXN2-luciferase reporter, luminescence, 24 h; Potency, µM (highest dose often 57 µM), actives largely listed as inhibitors; actives 0.72% (n = 360,000); AID 1745845; also: nearly all actives have a fitted effect of over 55% in size
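ATXN2-luciferase reporter cells (luciferase flanked by upstream and downstream ATXN2 gene portions) were treated 24 h at 37 °C with compounds at up to 57 uM. SteadyGlo luminescence gave expression; GF-AFC fluorescence gave viability.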
IL1B secr inh: blocks inflammasome-driven IL-1 beta release | AID 743279 | THP-1 LPS/ATP IL-1B secretion, AlphaLISA, 16 h; active compounds read low | activity change, % at 57.5 µM | actives 4.7% (n = 360,000); in the data active = activity change below about -50%; inconclusive = mostly about -30% to -49%
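Secreted IL-1B measured by AlphaLISA bead assay after 16 h compound exposure of THP-1 cells; compounds (final up to 57.5 uM) added 1 h before LPS (250 ng/mL) and ATP (1.25 mM) stimulation; lower signal means less secretion.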
SW480 rereplic: DNA re-replication induction in SW480 cells. Potency, µM (series often up to 46.1 µM), hits mostly activators. SW480 DNA re-replication, Hoechst DNA content imaging, 48 h. actives 1.8% (n = 340,000). AID 624297; also: nearly all actives have a fitted effect of over 55% in size
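Treated cells incubate 48 hr (37 C, 5% CO2), are stained 40 min with Hoechst, and nuclear fluorescence is enumerated; a rise in nuclei with high DNA signal marks re-replication.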
ATXN viability: reduces viability in counter-screen for ATXN expression inhibitors; S2 cells (HEK-293 line with an ATXN2-luciferase reporter) viability, CellTiter-Fluor protease fluorescence, 24 h; Potency, µM (titrated, usually from 56.7 µM), actives largely listed as cytotoxic; actives 0.49% (n = 400,000); also: nearly all actives have a fitted effect of over 40% in size
Large screens that a line does not name were inactive. Unless noted, calls follow the shape of the dose curve; as a rule, active = well fitted curve in the direction sought with a large enough effect; inconclusive = small, poorly fitted or top-dose-only effect, or another doubt; inactive = no such curve, though single readings can be large; an effect the other way counts as inactive or inconclusive.

COc1ccc(C2(c3ccc(OC)cc3)NC(=O)N(CC(=O)N(C)c3ccccc3)C2=O)cc1	IL1B secr inh inconclusive
O=c1[nH]c2ccc(NCc3ccc(-c4ccccc4F)o3)cc2[nH]1	none (no result: MCF10A rereplic, IL1B secr inh, SW480 rereplic)
Cc1ccc(NC(=O)c2ccc(OCc3c(C)noc3C)cc2)cc1C	IL1B secr inh -88
CCOC(=O)N1CCN(S(=O)(=O)c2ccc(OCC)c3ccccc23)CC1	MCF10A rereplic inconclusive, IL1B secr inh -79.7
COc1cc(NC(=O)c2cc3nc(-c4ccc(C)cc4)cc(C(F)(F)F)n3n2)cc(OC)c1OC	none (no result: MCF10A rereplic, IL1B secr inh, SW480 rereplic)
CCC(=O)NC(c1cccs1)c1cc([N+](=O)[O-])c2cccnc2c1OC (configuration not stated)	none (no result: MCF10A rereplic, IL1B secr inh, SW480 rereplic)
FC(F)Oc1ccc(NC(=S)NCc2ccccc2)cc1Cl	ATXN2 expr inh inconclusive, IL1B secr inh -89, SW480 rereplic inconclusive
O=C(Nc1ccc(N2CCCC2)c(Cl)c1)c1ccc([N+](=O)[O-])o1	MCF10A rereplic 2.9µM, IL1B secr inh -109
CCOC(=O)Cn1cc(C(=O)c2ccco2)c2ccccc21	ATXN2 expr inh 32µM, ATXN viability inconclusive
O=C(Cc1ccc(OCCc2ccccc2)cc1)NO	none (no result: MCF10A rereplic, ATXN2 expr inh, IL1B secr inh, SW480 rereplic, ATXN viability)
CC1CCc2nc(-c3cc4ccc(O)cc4oc3=O)sc2C1 (configuration not stated)	none (no result: MCF10A rereplic, ATXN2 expr inh, IL1B secr inh, SW480 rereplic, ATXN viability)
CCC(CC)NCC(O)COc1ccc(Br)cc1 (configuration not stated)	ATXN2 expr inh inconclusive, IL1B secr inh -52
CC(C)CC(N)c1csc(Nc2ccccn2)n1 (configuration not stated)	ATXN2 expr inh inconclusive, IL1B secr inh -50.1, ATXN viability inconclusive (no result: MCF10A rereplic, SW480 rereplic)
CCCn1c(SCc2nc(-c3ccccc3C)no2)nnc1-c1ccc(Cl)cc1	ATXN2 expr inh inconclusive (no result: MCF10A rereplic, IL1B secr inh, SW480 rereplic, ATXN viability)
O=C1NC2c3c(Cl)sc(Cl)c3C(=O)C2O1 (configuration not stated)	MCF10A rereplic 7.3µM, ATXN2 expr inh inconclusive, IL1B secr inh -103, SW480 rereplic inconclusive, ATXN viability inconclusive
COC(=O)c1cc(C)nc(Nc2nc(C(N)Cc3ccc(Cl)cc3)cs2)n1 (configuration not stated)	IL1B secr inh -68 (no result: MCF10A rereplic, SW480 rereplic)
COc1ccc(CCNC(=O)c2cc([N+](=O)[O-])ccc2N2CCOCC2)cc1	PINK1 expr mod inconclusive, MCF10A rereplic inconclusive, SW480 rereplic inconclusive
COc1cc2c(c(OC)c1OC)-c1ccc(SC)c(=O)cc1C(NC=O)CC2 (configuration not stated)	MCF10A rereplic inconclusive, SW480 rereplic inconclusive, ATXN viability inconclusive
CCOc1cc(C(=O)NCCc2csc(-c3ccc(C)cc3)n2)cc(OCC)c1OCC	none (no result: MCF10A rereplic, ATXN2 expr inh, IL1B secr inh, SW480 rereplic, ATXN viability)
COc1ccccc1C1CN(Cc2cnn(C)c2C)Cc2ccccc2O1 (configuration not stated)	none (no result: MCF10A rereplic, ATXN2 expr inh, IL1B secr inh, SW480 rereplic)
COc1ccc(-c2nc3ccc(N4CCCC4)cc3c(=O)[nH]2)cc1OC	MCF10A rereplic 23µM, SW480 rereplic 11µM
N#Cc1nc(N2CCCC2)nc(N2CCCC2)n1	MCF10A rereplic inconclusive, IL1B secr inh -91.5
O=[N+]([O-])c1ccc2nc(SCc3ccccc3Cl)sc2c1	MCF10A rereplic 13µM
CCn1c(/C=C/Nc2ccccc2)[n+](CC)c2cc(Cl)c(Cl)cc21	MCF10A rereplic inconclusive, ATXN2 expr inh inconclusive, SW480 rereplic inconclusive, ATXN viability 32µM
COCOc1cc(O)c(C(=O)/C=C/c2ccccc2)c(OCOC)c1	MCF10A rereplic inconclusive, IL1B secr inh -103, SW480 rereplic inconclusive, ATXN viability inconclusive
COc1cccc(OC)c1OCCCN1CCC(Cc2ccccc2)CC1	IL1B secr inh -65
C(=N\Nc1ccc2nncn2n1)/c1ccco1	none
CN1CCN(c2ccc(S(=O)(=O)N3CCCCC3)cc2NC(=O)COc2cccc(Cl)c2)CC1	MCF10A rereplic inconclusive, IL1B secr inh -52, SW480 rereplic inconclusive, ATXN viability inconclusive
Cc1cccc(-n2c(O)c(C=NCCCN3CCOCC3)c3ccccc3c2=O)c1	ATXN viability inconclusive
COc1ccc(C(=O)Nc2cccc(-c3ccc4nncn4n3)c2)cc1	none
COc1cc2c(cc1OC)CN(C(=O)/C=C/c1cccs1)CC2	MCF10A rereplic 4.1µM, ATXN2 expr inh inconclusive, SW480 rereplic 13µM, ATXN viability inconclusive
COc1cccc(C(=O)N(Cc2nc(-c3ccc(Cl)cc3)no2)C(C)C)c1OC	none (no result: MCF10A rereplic, IL1B secr inh, SW480 rereplic)
CCCCN(C)C(=O)c1ccc(Nc2nc(C(N)CCc3ccccc3)cs2)nc1 (configuration not stated)	ATXN2 expr inh inconclusive, ATXN viability inconclusive (no result: MCF10A rereplic, SW480 rereplic)
O=C(CCn1cccc1)NCc1ccccc1	none
O=C(O)CCN1C(=O)c2ccc(NC(=O)c3cccs3)cc2C1=O	MCF10A rereplic 21µM
N=c1n(CC(=O)c2ccc(Br)cc2)c2ccccc2n1Cc1ccccc1	ATXN2 expr inh inconclusive, IL1B secr inh -101.1 (no result: ATXN viability)
COc1ccc(N2CCN(CCCNC(=O)c3cnn(-c4ccc(C)cc4)c3-n3cccc3)CC2)cc1	none (no result: MCF10A rereplic, ATXN2 expr inh, IL1B secr inh, SW480 rereplic, ATXN viability)
CCc1ccc(C(=O)c2cn(CC(=O)Nc3ccc4c(c3)OCCO4)c3ccc(C)cc3c2=O)cc1	none (no result: MCF10A rereplic, IL1B secr inh, SW480 rereplic)
COc1ccccc1CNS(=O)(=O)CCNCc1ccco1	MCF10A rereplic inconclusive
CC(C)c1ccc2oc(-c3cc(NC(=O)c4cccnc4)ccc3Cl)nc2c1	ATXN2 expr inh inconclusive, ATXN viability inconclusive (no result: MCF10A rereplic, IL1B secr inh, SW480 rereplic)
Cc1ccc(NC(=S)NNC(=O)C2CC2c2ccc(C)cc2)cc1 (configuration not stated)	none
FC(F)(F)COc1nc(OCC(F)(F)F)nc(N2CCN(c3ccccc3)CC2)n1	MCF10A rereplic inconclusive, IL1B secr inh -54
O=C(/C=C/c1c(Cl)cccc1Cl)Nc1ccncc1	IL1B secr inh -60
COc1cc(C(=O)Nc2ccncc2)cc(OC)c1OC	none (no result: PINK1 expr mod)
CCOC(=O)c1[nH]c(=O)[nH]c1CSc1ccccn1	ATXN viability inconclusive
C=Cc1ccc(Cn2c(=O)n(-c3ccc(C)cc3)c(=O)c3c2c2cc(OC)ccc2n3C)cc1	none (no result: MCF10A rereplic, IL1B secr inh, SW480 rereplic)
